The sample as a whole holds a higher share of hits than the screen did.
IL-1B inflam inh: qHTS for Inhibitors of Inflammasome Signaling: IL-1-beta AlphaLISA Primary Screen; THP-1 LPS/ATP IL-1B secretion, AlphaLISA, 16 h; stronger effect = lower value; activity change, % at 57.5 µM; 360,000 tested, 4.7% active; in the data active = activity change below about -50%; inconclusive = mostly about -30% to -49%
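THP-1 cells pretreated 1 hr with compounds (up to 57.5 uM final), then stimulated with LPS (250 ng/mL final) plus ATP (1.25 mM final); secreted IL-1B measured by AlphaLISA after 16 hr, decreased signal indicating inhibition.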
HT1080 IDH1KD tx: qHTS for induction of synthetic lethality in tumor cells producing 2HG: qHTS for the HT-1080-IDH1KD cell line | Potency, µM (highest dose often 46.1 µM), without a hit: at the top dose activity, negative = toxicity, most hits filed as cytotoxic | HT-1080 IDH1 knockdown viability, ATP luminescence, 48 h | 360,000 tested, 2% active;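 note: potency is the fitted concentration of half-maximal effect; 0% = DMSO wells and -100% = cell-free medium wells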
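CellTiter-Glo luminescence after 48 h compound exposure at 37 degrees C of IDH1-knockdown HT-1080 cells in 5% FBS RPMI. %Activity scaled between DMSO wells and cell-free media wells, with curves fitted and assigned curve classes.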
TDP1 cell CPT: qHTS for Inhibitors of human tyrosyl-DNA phosphodiesterase 1 (TDP1): qHTS in cells in presence of CPT | chicken DT40 Tdp1-/-;hTDP1 cells + 20 nM CPT, ATP luminescence, 48 h | Potency, µM (doses to about 46.2 µM), without a hit: at the top dose activity change, negative = growth inhibition, usual class: inhibitors | 420,000 tested, 12% active | AID 686979, 2013; note: potency is the fitted concentration of half-maximal effect; nearly all actives have a fitted effect of over 55% in size
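Chicken DT40 Tdp1-/- cells stably complemented with human TDP1 were seeded at 400 cells/well in medium containing 20 nM camptothecin, exposed to pin-transferred compounds, and grown at 37 °C for at least 48 hr. Viability was read as ATP luminescence.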
12-LOX inh: Primary qHTS assay for inhibitors of human arachidonate 12S-lipoxygenase (ALOX12): Round 2. Potency, µM (doses to about 108 µM), for the others: at the highest dose activity change, negative = inhibition, actives largely listed as inhibitors. 580,000 tested, 1.1% active. Polyunsaturated fatty acid lipoxygenase ALOX12 (Homo sapiens), P18054. purified 12hLO, xylenol orange hydroperoxide absorbance. AID 1671190, 2021; note: potency is the fitted concentration of half-maximal effect
Target sequence (P18054 whole entry, looked up): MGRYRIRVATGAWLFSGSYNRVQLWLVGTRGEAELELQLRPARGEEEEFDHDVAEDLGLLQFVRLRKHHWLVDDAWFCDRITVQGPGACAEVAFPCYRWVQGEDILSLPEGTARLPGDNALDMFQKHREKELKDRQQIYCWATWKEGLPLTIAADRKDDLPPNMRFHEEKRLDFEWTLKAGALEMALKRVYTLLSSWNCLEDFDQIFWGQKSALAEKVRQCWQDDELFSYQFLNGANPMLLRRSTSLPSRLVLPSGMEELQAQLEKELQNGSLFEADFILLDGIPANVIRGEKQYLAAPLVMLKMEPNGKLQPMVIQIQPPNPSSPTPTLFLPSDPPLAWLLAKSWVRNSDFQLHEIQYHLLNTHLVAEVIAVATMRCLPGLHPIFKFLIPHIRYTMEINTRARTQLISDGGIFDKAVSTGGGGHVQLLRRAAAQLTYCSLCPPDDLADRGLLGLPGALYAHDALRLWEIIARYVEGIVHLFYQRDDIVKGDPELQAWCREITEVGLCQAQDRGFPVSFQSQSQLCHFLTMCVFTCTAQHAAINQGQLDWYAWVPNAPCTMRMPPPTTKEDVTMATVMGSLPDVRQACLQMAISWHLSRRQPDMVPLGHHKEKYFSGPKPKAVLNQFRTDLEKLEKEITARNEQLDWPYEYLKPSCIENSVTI
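Hydroperoxide product was detected by ferrous iron/xylenol orange as the 573 to 405 nm absorbance ratio. Arachidonic acid at 40 uM (final) was turned over for 30 min at room temperature by 150 nM human 12hLO, pH 7.0 Hepes buffer, after 15 min compound preincubation.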
HT1080NT lethal: qHTS for induction of synthetic lethality in tumor cells producing 2HG: qHTS for the HT-1080-NT fibrosarcoma cell line; Potency, µM (top dose mostly 46.1 µM), inactives show at the highest dose activity, negative = less viability, hits mostly cytotoxic; 360,000 tested, 1.6% active; HT-1080-NT fibrosarcoma viability, CellTiter-Glo ATP luminescence, 48 h;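 note: NT is the 2HG producing partner of a matched IDH1 knockdown line; potency is the fitted concentration of half-maximal effect; 0% = DMSO-treated cells and -100% = media-only wells without cells; nearly all actives have a fitted effect of over 55% in size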
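HT-1080-NT; 750 cells/well; 5% FBS RPMI; 48 h compound, 37 degrees C; CellTiter-Glo luminescence; curve fitting and curve-class assignment.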
DT40 TDP1 no CPT: qHTS for Inhibitors of human tyrosyl-DNA phosphodiesterase 1 (TDP1): qHTS in cells in absence of CPT. Potency, µM (series often up to 46.2 µM), without a hit: at the highest dose activity change, negative = growth inhibition, usual class: inhibitors. AID 686978, 2013. DT40 Tdp1-/- hTDP1 cells, no CPT, ATP luminescence, 48 h. 420,000 tested, 15% active; note: potency is the fitted concentration of half-maximal effect; nearly all actives have a fitted effect of over 55% in size
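DT40 Tdp1-/-;hTDP1 cells, no CPT (DMSO vehicle only), 400 cells/well; compounds pin-transferred; ≥48 hr, 37 °C; CellTiter-Glo 30 min RT dark, luminescence read.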
* hit, by the source's call; u = inconclusive; x = no result shown; [ ] = remark or other dose. Unless noted, calls come from the whole dose curve; as a rule, active = well fitted curve in the direction sought with a large enough effect; inconclusive = small, poorly fitted or top-dose-only effect, or another doubt; inactive = no such curve, though single readings can be large; an effect the other way counts as inactive or inconclusive. Unless noted, % is set by controls: 0 for no effect and ±100 for the full control effect.

SMILES	IL-1B inflam inh	HT1080 IDH1KD tx	TDP1 cell CPT	12-LOX inh	HT1080NT lethal	DT40 TDP1 no CPT
COc1cc(OC)c(/C=C2\SC(=O)N(CC(=O)Nc3ccccc3F)C2=O)c(OC)c1	-7	1%	u	-9%	-1%	21µM*
Cc1ccc(N(C)C(=O)c2ccc3c(Cl)c4c(nc3c2)CCC4)cc1C	-65*	u	u	15%	-27%	u
CC(C)(C)C(=O)N1CCN(c2nc3ccc(Cl)cc3s2)CC1	u	-16%	u	x	-5%	23µM*
CCOC(=O)c1cc(-c2ccccc2)sc1NC(=O)CCN1C(=O)c2ccccc2C1=O	3	22%	-20%	11%	20%	u
CCCCCCCNC(=O)C1(CC2CC(c3ccc(Cl)cc3)=NO2)CCN(C(=O)OC(C)(C)C)CC1 (stereo not drawn)	-10	12%	u	-14%	1%	21µM*
COc1cc(/C=N/NC(=O)c2cc3c(ccc4ccccc43)o2)cc(OC)c1O	x	x	x	2%	x	x
COc1ccc2c(c1)c(/C=C/c1cc[n+](C)cc1)cn2C	-3	-3%	4.6µM*	50µM*	0%	4.6µM*
CN(C)C(=O)CCN1CCOC(CC(c2ccccc2)c2ccccc2)C1 (stereo not drawn)	x	x	x	12%	x	x
COc1ccc(NC(=O)C(c2ccccc2)n2c(=O)c(-c3ccco3)nc3ccccc32)cc1 (stereo not drawn)	-9	-28%	10µM*	-20%	-16%	9.2µM*
C[S+](=O)([O-])N1CC2(CCCN(Cc3ccc(Cl)cc3)C2)Cc2ccccc21 (stereo not drawn)	x	x	x	4%[6.33 µM]	x	x
COCCCNC(=O)Cn1c(=O)n(Cc2ccc(F)cc2)c(=O)c2sccc21	13	-3%	12%	x	-5%	0%
CCOc1ccc(S(=O)(=O)N2CCCCC2)cc1NC(=O)Cc1cc(OC)c(OC)c(OC)c1	11	0%	-14%	-4%	8%	-19%
CCN1C(=O)C(O)(CC(=O)c2ccc(-n3cccc3)cc2)c2ccccc21 (stereo not drawn)	-21	19%	u	-3%	1%	u
COc1cccc(-c2csc(-c3nc(-c4ccc(C)cc4C)cs3)n2)c1	x	x	x	-25%	x	x
COc1ccc(-c2cc(=O)oc3cc(OCC(=O)Nc4ccccn4)ccc23)cc1	-4	5%	16µM*	1%	-1%	u
O=C(CCc1ncc(-c2c(F)cccc2F)o1)N1CCC(OCc2ccccc2)CC1	x	x	x	-5%	x	x
Cc1ccc(NC(=O)CN(C)C(=O)COC(=O)/C=C/c2cccs2)cc1	-97*	5%	14%	-6%	1%	-23%
CC1(C)Cc2c(sc3nc(C4CC4)n(N)c(=O)c23)CO1	-8	-5%	-20%	1%	5%	u
N#C/C(=C/c1ccc(F)cc1)S(=O)(=O)c1ccccc1	x	14%	0%	0%	10%	-4%
CC(=O)c1cc(-c2ccccc2)n(CC(=O)Nc2ccc(C)c(C)c2)c1C	-9	-30%	u	-7%	u	12µM*
CSc1ccc(CCNC(=O)Cn2ccc3cc(S(=O)(=O)N4CCCCCC4)ccc32)cc1	x	x	15µM*	-22%	x	u
CCCNc1cc(N2CCC(CCC(=O)Nc3cc(C)ccc3OC)CC2)ncn1	x	x	x	27%	x	x
CC(=O)Nc1ccc(-c2ccnc3c2CC(C(=O)Nc2ccccc2)O3)cc1 (stereo not drawn)	-26	18µM*	4.6µM*	19%	u	5.8µM*
Cc1ccc(C)c(N2CCN(CCCNC(=O)c3ccc4nc(N5CCC(C)CC5)sc4c3)CC2)c1	x	x	15µM*	u	x	9.2µM*

Source: PubChem BioAssay
